Drawing on PubChem BioAssay (NCI), this text covers growth for 40 compounds.

The panel holds about 83,000 compounds, 20% with a hit somewhere; the sample as a whole holds those more often.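 Testing used 96-well plates and a 48-hour single-concentration exposure. Example: -40 means 40% of the starting cells died.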 Values without a mark were called inactive. Active and inactive are the calls of the source.

The subject of the experiment is OVCAR-5 ovarian. The experiment in a line: NCI-60 one-dose screen, 48 h (100 = growth as untreated, 0 = no growth, -100 = all killed). The conditions noted are these: 10 µM unless noted. On the procedure:
Growth inhibition of the OVCAR-5 human tumor cell line is measured as a screen for anti-cancer activity. Cells are grown in 96 well plates and exposed to the test compound for 48 hours. Compounds are tested at a single concentration, which is 10^-5 M for most compounds. The reported endpoint is percent growth (GI% or GIPRCNT), where numbers from 0 - 100% represent growth inhibition, and numbers from -100% - 0 represent cell death. For example, a value of 40 represents 60% growth inhibition. A value of 0 means no net growth occurred over the course of the experiment. A value of -40 indicates 40% of cells at the beginning of the experiment died by the end of the experiment. A value of -100 means all cells are dead at the end of the experiment.
NCI-60 Human Tumor Cell Lines Screen was performed using the standard one-dose NCI protocol, which is described in more detail at https://dtp.cancer.gov/discovery_development/nci-60/default.htm.
Compounds with GIPRCNT values below 10 were considered active. Activity score was based on GIPRCNT using the following formula: […]
Score is 0 for GIPRCNT values of 100 or above, 50 for GIPRCNT values of 0, and 100 for GIPRCNT values of -100.
As for `Cc1cc(C(=O)c2ccccc2)c(C)c2c1[nH]c1ccc(Cl)cc12`, the growth was 43.5%.

Consider `Cc1ccccc1NC(=O)N/C(N)=N/c1nc(C)c(C)s1`, for which the growth was 41.4%.

For `O=C(NC(Cc1nnc2n(Cc3ccccc3)c(=O)c3c4c(sc3n12)CCCC4)c1ccc(Cl)cc1)c1ccccc1` (stereo not given), the growth was 104%.

Consider `COc1ccccc1N1C(=O)/C(=C/C2=Cc3ccccc3OC2)SC1=S`, for which the growth was 99.2%.

Consider `Cc1cc(Cl)ccc1Nc1nc(C(F)(F)F)ccc1C(=O)N/N=C/c1ccc(N(C)C)cc1`, for which the growth is 43.2%.

Turning to `Cc1ccc2nc(NC(=O)CSc3nc(Nc4ccc([N+](=O)[O-])cc4)c(C#N)c(-c4ccccc4)n3)sc2c1`, the growth was 87.5%.

Turning to `O=[N+]([O-])c1ccc(-c2cc(-c3ccc(Nc4nc(Nc5ccc(Cl)cc5)nc(Nc5ccc(Cl)cc5)n4)cc3)no2)cc1`, the growth was 70.7%.

For `Cc1cccc(NC(=O)CSc2nc3ccccc3[nH]2)c1`, the growth was 106%.

Turning to `COc1cccc(-c2nn(-c3ccccc3)cc2-c2ccnc(NCCCNC(=O)c3ccc(F)cc3)c2)c1`, the growth is 85.4%.

For the compound `NC(=O)c1ccc[n+](Cc2ccc(Cl)cc2Cl)c1`, the growth was 96.9%.

For `O=C(NCCCNc1cc(-c2cn(-c3ccccc3)nc2-c2cccc(O)c2)ccn1)c1ccccc1`, the growth was 63.3%.

As to `O=C(c1ccccc1)N1N=C(c2ccccc2)CC1c1nnc2n(Cc3ccccc3)c(=O)c3c4c(sc3n12)CCCC4` (stereo not given), the growth was 133%.

For the compound `COC(=O)/C=C1\S/C(=N\NS(=O)(=O)c2ccc(C)cc2)N(c2ccccc2)C1=O`, the growth is 109%.

`O=C1CCc2c(sc3[nH]c(=S)n(-c4ccc(OC(F)(F)F)cc4)c(=O)c23)C1`: the growth was 55.7%.

Consider `N#CC1=C(/N=C/c2ccccc2)Oc2c(ccc3ccccc23)C1c1ccccc1` (stereo not given), for which the growth was 28.8%.

On to `CNC(=O)NCC1OC(n2cnc3c(NC(=O)Nc4ccccc4)ncnc32)C(O[Si](C)(C)C(C)(C)C)C1CC(=O)N(C)OC` (stereo not given), for which the growth is 44.1%.

For `CN(C)c1ccc(-c2cc(-c3ccc(Nc4nc(Nc5ccc(Cl)cc5)nc(Nc5ccc(Cl)cc5)n4)cc3)no2)cc1`, the growth is 54.6%.

In the case of `O=c1[nH]nc(-c2ccccc2)c2c(-c3ccccc3)onc12`, the growth was 58.7%.

Turning to `NC(N)=NN=C(c1ccccc1)c1ccccc1`, the growth is 79.3%.

As to `O=C(Nc1cccc(C(F)(F)F)c1)Nc1cccc(C(F)(F)F)c1`, the growth is 25.3%.

In the case of `c1ccc2c(c1)nc(CN1CCOCC1)n1cc(N3CCCC3)nc21`, the growth was 92.9%.

`COc1ccc(-c2nc(SCCC(C)C)nc(N/N=C\c3ccccc3O)c2C#N)cc1`: the growth was 99.7%.

`CCCCN(CCCC)CC(C)(C)C(O)c1ccc(OC)c2ccccc12` (stereo not given): the growth was 57.6%.

For the compound `Cc1ccc(N(C(=O)CCc2c[nH]c3ccccc23)[C@H](C(=O)Nc2ccc(Cl)cc2)c2cccc([N+](=O)[O-])c2)cc1`, the growth was 98.4%.

Take `Cn1c(I)c(C#C[Si](C)(C)C)c(=O)n(C(=O)c2ccccc2)c1=O`: the growth is 60.9%.

Consider `CC(=O)c1nc(Nc2ccc(C)cc2)sc1C`, for which the growth was 97%.

As for `CCOc1c(C#N)nnc2c(C#N)c(NC(=O)c3ccccc3)nn12`, the growth was 102%.

Take `Cc1cc(NCc2cc(Nc3ccnc4cc(Cl)ccc34)ccc2F)nc(N2CCCC2)n1`: the growth is 6.27% (active).

For `COc1ccc(NC(=O)CSc2nc(C)c(C(C)=O)n2-c2ccc(Cl)cc2)cc1`, the growth was 98.6%.

Turning to `O=S(=O)(Nc1cccc(Cl)c1)c1ccc(-c2cnc(C3CC3)o2)cc1`, the growth was 37.2%.

Regarding `CCN(CC)CCCNc1ccc(Nc2ccc(OC)cc2)cc1`, the growth was 108%.

For `Cc1cc(C)c2c(-c3nnc(N)s3)cc(=O)oc2c1`, the growth was 103%.

Consider `O=C(O)C1CCC(=O)N1C(=O)OCc1ccccc1` (stereo not given), for which the growth is 92.6%.

In the case of `Cc1ccc(Cl)cc1NC(=O)c1cc2ccccc2cc1O`, the growth was -5.91% (active).

As to `Cn1cc(-c2csc(-c3ccccc3)n2)c2cccnc21`, the growth was -44.2% [100 µM] (active).

Take `CCOC(=O)c1c(-c2ccc(Cl)cc2)c(C#N)c(=O)n(-c2ccccc2CC)c1N`: the growth was 92.6%.

On to `COc1ccc2c(c1)O/C(=C\c1cccc(OCC(=O)Nc3nc4ccccc4s3)c1)C2=O`, for which the growth is 95.7%.

Regarding `COc1ccc(OC)c(-c2c(C#N)c(-c3ccc(Cl)cc3)nc3c2c(-c2ccccc2)nn3-c2ccccc2)c1`, the growth is 101%.

For `O=C(NCCc1ccc(O)c(O)c1)C12CC3CC(CC(C3)C1)C2`, the growth was 66.3%.

Regarding `COc1ccc(N=C(c2ccccc2)C2C(=O)c3ccccc3C2=O)cc1`, the growth is 104%.
